Among all 1,500 compounds or so, about 460 (31%) were called active. Not shown: some 1% with an inconclusive outcome. Not all results are given here. Entries with a potency or affinity are not part of this list. Values without a mark were called inactive.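 How the source made its calls: active means curve reaches 40% activation over neutral controls at an AC40 no higher than the top valid tested concentration; inconclusive means no clear call, values can overlap the other calls; inactive means signal moving opposite to the expected increase, and the rest.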

The nature of this assay: activators of glucose-dependent insulin secretion, dose response, cell-based, INS-1E, Gaussia luciferase, luminescence, cherry-pick, set 2 (AID 977607).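 Further: 0% = median of the plate neutral control wells.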 Particulars: INS-1E GLuc insulin secretion reporter, 2-3 h, hits give high values; at 35 µM, 100% = signal doubled over neutral wells unless noted.
As for `O=C(NC1CCCC1)C(C1CC1)n1c(-c2ccccn2)nc2ccccc21` (stereo not drawn), the max activation was -23.1% [at 0.135 µM, 100% = signal doubled over neutral wells].
For the compound `CC(C)C(C(=O)NCc1ccco1)N(CC1CCCO1)C(=O)CNS(=O)(=O)c1ccc(F)cc1` (stereo not drawn), the max activation is -14.9% [at 11 µM, 100% = signal doubled over neutral wells].
As for `CCSc1ncnc2sc3c(c12)CCC3`, the max activation is 31.4%.
As for `COc1ccccc1-c1cnc2c(Nc3cccc(OC(F)(F)C(F)F)c3)nccn12`, the max activation is -17.8% [at 11 µM, 100% = signal doubled over neutral wells].
As to `Cc1cccc(CN2C(=O)CSc3ccc(C(=O)NC4CC4)cc32)c1`, the max activation was 41% [at 0.135 µM, 100% = signal doubled over neutral wells].
Next, `Cc1cc(NCc2ccccn2)nc2ccccc12`: -14.9% [at 0.005 µM, 100% = signal doubled over neutral wells]; `CCOc1ccc(CCNC(=O)c2cc(C)on2)cc1OCC`: -13.4% [at 0.135 µM, 100% = signal doubled over neutral wells].
For the compound `O=C(CN1C(=O)NC(Cc2c[nH]c3ccccc23)C1=O)NCCc1ccccc1` (stereo not drawn), the max activation was 21% [at 11 µM, 100% = signal doubled over neutral wells].
Take `COc1ccc(CCn2nnc(-c3ccc(NC(C)=O)c(Cl)c3)n2)cc1`: the max activation was -24.6% [at 11 µM, 100% = signal doubled over neutral wells].
`COc1ccc(C2CC(=O)C(c3ccc(C)cc3)=CN2Cc2ccccc2)cc1` (stereo not drawn): the max activation is -26.2%.
As for `COc1ccc2nc(CCN(C)C(=O)C3CCC(=O)N(Cc4cccc(F)c4)C3)[nH]c2c1` (stereo not drawn), the max activation was -20.4%.
As to `COc1cccc(-c2ccc3c(c2)N(Cc2cccc(F)c2)C(=O)C(C)S3)c1` (stereo not drawn), the max activation was -26.7% [at 11 µM, 100% = signal doubled over neutral wells].
In the case of `O=c1c2sccc2n(Cc2cccc(F)c2)c(=O)n1-c1ccc(F)cc1` it was -14.5% [at 0.005 µM, 100% = signal doubled over neutral wells]; in that of `CN(C(=O)c1ccc(C#N)cc1)c1nnc(-c2cnccn2)s1`, -16.1% [at 0.42 µM, 100% = signal doubled over neutral wells]; in that of `Cc1cc(C)n(CC(=O)n2c3ccccc3c3ccccc32)n1`, 20.6%.
For the compound `CN[C@H]1C[C@@H](c2ccccc2)N(C(C)=O)C[C@H]1CO`, the max activation was -14% [at 0.135 µM, 100% = signal doubled over neutral wells].
Take `COC(=O)c1ccc(C)c(-n2c(=O)n(Cc3ccccc3)c(=O)c3[nH]cnc32)c1`: the max activation was -20.8% [at 0.005 µM, 100% = signal doubled over neutral wells].
Next, `CC1CN(Cc2ccccc2)C(=S)NC1=O` (stereo not drawn): -25.1% [at 3.8 µM, 100% = signal doubled over neutral wells]; `Cc1c(C=O)c2ccccn2c1C(=O)c1ccc(F)cc1`: -14.1% [at 0.0016 µM, 100% = signal doubled over neutral wells]; `Cc1ccc(C(=O)c2sc3nc4c(cc3c2N)CCC4)cc1`: -20.2% [at 3.8 µM, 100% = signal doubled over neutral wells].
As to `O=C(N/N=C/c1ccncc1)c1cc(-c2ccc(Br)s2)[nH]n1`, the max activation is 46.1%.
Next, `Fc1cccc(-c2nnn3c2nc(Cl)c2ccccc23)c1`: -32% [at 11 µM, 100% = signal doubled over neutral wells]; `CCc1cc2c(COC(=O)c3cccc(NS(C)(=O)=O)c3)cc(=O)oc2cc1O`: -16.1%.
With `O=C1CCc2cc(S(=O)(=O)N3CCN(c4ccc(F)cc4)CC3)cc3c2N1CC3`, the max activation is -14.5% [at 0.0016 µM, 100% = signal doubled over neutral wells].
Regarding `CC(C)(C(=O)N1CCC1(C)C(=O)NS(=O)(=O)c1cccc(Cl)c1)c1ccccc1` (stereo not drawn), the max activation is -17.3% [at 0.135 µM, 100% = signal doubled over neutral wells].
Regarding `CCOc1ccccc1CNS(=O)(=O)c1cnc[nH]1`, the max activation is -8.34% [at 0.005 µM, 100% = signal doubled over neutral wells].
`CN1CCN(CC(O)COC(c2ccc(Cl)cc2)c2ccc(Cl)cc2)CC1` (stereo not drawn): the max activation is -16.1% [at 11 µM, 100% = signal doubled over neutral wells].
In the case of `COc1ccccc1CSc1nc2c(c(=O)n(C)c(=O)n2C)n1C` it was -16.4%; in that of `CC(=O)C(C)n1c(CN(C)Cc2ccccc2)nc2c1c(=O)n(C)c(=O)n2C` (stereo not drawn), 13.8% [at 11 µM, 100% = signal doubled over neutral wells].
Turning to `CCOC(=O)c1nn(-c2ccccc2)c2nc(Nc3ccccc3)cc(=O)n12`, the max activation is -18.7% [at 0.0016 µM, 100% = signal doubled over neutral wells].
Turning to `O=S(=O)(c1ccc(=S)[nH]c1)N1CCCCCC1`, the max activation was 19.7%.
`Cc1ccc(C(=O)c2sc(Nc3ccccc3)c(C#N)c2N)cc1`: the max activation is -18.3% [at 0.005 µM, 100% = signal doubled over neutral wells].
Next, `Cc1ccc(C)c(OCC(=O)NCC(C)(C)N2CCOCC2)c1`: -15.8% [at 0.015 µM, 100% = signal doubled over neutral wells]; `Cc1ccc(C)c(OCC(=O)Nc2cc(NC(=O)COc3cc(C)ccc3C)cc(C(=O)O)c2)c1`: -27.7%.
For `CC(C)Cn1c(Cc2ccccc2)n[nH]c1=S`, the max activation is -12.9% [at 3.8 µM, 100% = signal doubled over neutral wells].
Consider `Cc1ccc2nc(N/N=C/c3ccccc3C#N)nc(-c3ccccc3)c2c1`, for which the max activation was -36.1%.
Next, `COCc1[nH]nc2c1C(c1ccc(C)cc1)NC2=O` (stereo not drawn): 25.3%; `COc1ccc(S(=O)(=O)N2CCOCC2)cc1NC(=O)COc1ccccc1`: -23.5%.
Turning to `CCOc1ccc(C(=O)OCC(=O)Nc2cc(C)on2)cc1OCC`, the max activation is 24%.
`CCOc1ccc(-c2noc(CCC(=O)NC)n2)cc1OCC`: the max activation is -18.4% [at 0.005 µM, 100% = signal doubled over neutral wells].
With `Cc1sc2ncn(CC(=O)NCc3ccccc3)c(=O)c2c1C`, the max activation was -22.8% [at 0.015 µM, 100% = signal doubled over neutral wells].
With `O=C(Cn1cnc2sc(-c3ccccc3)cc2c1=O)NCCc1ccccc1`, the max activation is -13.9% [at 11 µM, 100% = signal doubled over neutral wells].
Turning to `CCC(=O)Nc1cc2nn(-c3ccc(OC)cc3)nc2cc1C`, the max activation was -15.9% [at 3.8 µM, 100% = signal doubled over neutral wells].
For the compound `COc1ccc(C(C)=O)cc1Cn1cnc2c(cnn2C)c1=O`, the max activation was -12.8% [at 0.015 µM, 100% = signal doubled over neutral wells].
On to `Cc1cc(-c2ccc(S(=O)(=O)N3CCN(C)CC3)s2)on1`, for which the max activation was -22.5%.
In the case of `OC(c1ccc(Cl)cc1)C(CN1CCOCC1)c1ccccc1` (stereo not drawn), the max activation is -24.5%.
Turning to `COC(=O)c1ccc(CNC(=O)CCc2c[nH]c3ccccc23)cc1`, the max activation is -13.7% [at 0.015 µM, 100% = signal doubled over neutral wells].
Take `C/C(=N/Oc1nc(C)cc(C)n1)c1ccc(F)cc1`: the max activation is -10.7% [at 3.8 µM, 100% = signal doubled over neutral wells].
Next, `COc1ccc(-n2c(O)cnc2Nc2nc(C)cc(C)n2)cc1OC`: -16.8% [at 0.135 µM, 100% = signal doubled over neutral wells]; `CNc1cc(-c2ccc(OC)c(OC)c2)ncn1`: -15.3% [at 0.046 µM, 100% = signal doubled over neutral wells].
As for `CNc1ccc(-c2ccccc2OC)cn1`, the max activation is -9.32% [at 1.2 µM, 100% = signal doubled over neutral wells].
For the compound `O=C(NC1CCCC1)c1ccc(Cl)c(S(=O)(=O)N2CCOCC2)c1`, the max activation is 23.2% [at 0.42 µM, 100% = signal doubled over neutral wells].
For the compound `Cc1ccccc1CSCc1ccc(C(=O)NCCCN2CCOCC2)o1`, the max activation was -12.1% [at 0.046 µM, 100% = signal doubled over neutral wells].
Turning to `CCOc1ccc2oc(=O)cc(CN3CCOCC3)c2c1`, the max activation was 12.7%.
For `Cc1ccccc1-n1nc2c(c1NC(=O)c1cc3ccccc3oc1=O)CS(=O)(=O)C2`, the max activation is 24.5% [at 3.8 µM, 100% = signal doubled over neutral wells].
As to `CC(C)CC(=O)Nc1c2c(nn1-c1ccc(F)cc1)CS(=O)(=O)C2`, the max activation is -20.4% [at 1.2 µM, 100% = signal doubled over neutral wells].
In the case of `c1ccc(CNc2nc(Oc3ccncc3)c3sccc3n2)cc1` it was 13.8% [at 11 µM, 100% = signal doubled over neutral wells].
In the case of `Cc1cc(Cl)ccc1-c1nc(NCc2ccccc2)nc2ccsc12` it was -22.5% [at 11 µM, 100% = signal doubled over neutral wells].

The record behind these values is PubChem BioAssay AID977607 (Broad Institute, 2014).
